# Source: PubChem
# dFosB act – mouse delta FosB homodimer activation; P13346; purified delta FosB, TAMRA-CDK5 oligo fluorescence polarization; percent of positive-control signal above neutral wells; activation, % at 25 µM; actives 0.99% (n = 340,000); AID 493131;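 active means mean activation above about 17%, with every replicate also reaching it, limit read from the data, passing the limit was not always enough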
# Target sequence (P13346 whole entry, looked up): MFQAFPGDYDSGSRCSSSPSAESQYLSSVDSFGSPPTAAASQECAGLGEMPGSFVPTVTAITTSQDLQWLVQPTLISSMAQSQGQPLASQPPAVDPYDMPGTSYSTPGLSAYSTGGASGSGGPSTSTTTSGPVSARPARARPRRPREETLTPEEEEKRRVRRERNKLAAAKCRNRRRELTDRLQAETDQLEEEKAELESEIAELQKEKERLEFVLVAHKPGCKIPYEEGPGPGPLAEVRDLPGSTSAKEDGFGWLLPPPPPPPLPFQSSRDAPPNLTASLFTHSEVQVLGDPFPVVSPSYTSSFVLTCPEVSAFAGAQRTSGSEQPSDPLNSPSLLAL
# Neddyl block – cullin neddylation inhibition; P61081+Q13564; TR-FRET cullin neddylation, biochemical; inhibition, % at 25 µM; actives 0.58% (n = 360,000); AID 651699; in the data active means inhibition above about 36%
# Bfl-1 A1 inh – inhibitors of the anti-apoptotic protein A1, read as caspase activation; MEF A1-2A-BIM cells, Caspase-Glo 3/7 luminescence, 3 h; percent of clofoctol response, vehicle zero; AID 2462; caspase activation, % (no concentration beside the values); actives 0.066% (n = 330,000);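 active means over half of replicate activation scores above 10%, or exactly half above 10 with the replicate mean above 10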
# INS-1E GSIS act – primary screen for activators of insulin secretion dependent on glucose, INS-1E cells, GLuc reporter luminescence; activation, % at 16.6 µM; actives 0.61% (n = 370,000); INS-1E GLuc reporter insulin secretion, 2-3 h;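 active means lowest replicate activation of at least 40%, so every replicate reaches that level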;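 further: 0% = median of neutral control wells and 100% = median of IBMX positive control wells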
# Vif imaging – blocks HIV Vif function; actives 0.35% (n = 340,000); HEK293T cells, Vif self-association by quenched fluorescence, imaging, 24 h; inhibition, % at 7.49 µM; in the data active means inhibition above about 50%, passing the limit was not always enough
# Neddyl conf – confirmation of human cullin neddylation inhibitors. actives 13% (n = 1,800). TR-FRET cullin neddylation biochemical assay. shares compounds with Neddyl block. AID 652217. calls only at 25 µM; in the data active means inhibition above about 40%;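 further: neddylation substrate is the cullin 1 ring ligase complex with SKP2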
# Starred values were filed as active, the others as inactive; i = inactive; . = no result given; + = active, no number. Sampled rows, rich in hits. Any-hit rate of the full collection: about 1.9%.
SMILES,dFosB act,Neddyl block,Bfl-1 A1 inh,INS-1E GSIS act,Vif imaging,Neddyl conf
COc1ccc(S(=O)(=O)Nc2ccc3c(c2)C(=O)N([C@@H](C)CO)C[C@@H](C)[C@H](CN(C)S(=O)(=O)c2c(C)noc2C)OCCCC[C@H](C)O3)cc1,.,.,.,-6.9,.,.
CC(C)C(=O)Nc1ccc(C(=O)N/N=C/C2CC3C=CC2C3)cc1 (stereo not drawn),-11.0,3.0,-0.4,-1.6,57.9*,.
CCOc1ccc2ccc(OCC)c(/C=N/n3cnnc3)c2c1,-16.6,-15.3,0.5,40.2*,-3.9,.
CCOC(=O)CNC(=O)c1sc(NC(=O)c2ccccc2F)nc1C,-3.2,44.4*,-7.0,5.3,-1.0,+
O=C(OCc1cc(=O)n2ccsc2n1)c1ccccc1O,-2.8,15.7,-10.2,.,11.1,.
O=C1CSC(c2ccccc2)N1c1ccc(F)cc1F (stereo not drawn),0.6,-3.8,0.0,47.8*,5.9,.
CCC(=O)N1C[C@@H](C)[C@@H](OC)CN(C)C(=O)c2cc(NC(=O)c3ccc(F)cc3)ccc2OC[C@H]1C,.,.,.,-1.0,.,.
COC(=O)CSc1ccc2c(N)c(C(=O)OC)sc2c1,-7.9,51.0*,-2.5,.,10.9,+
CC(=O)Nc1cc(-c2cccc(CO)c2)cn2c(-c3ccc(C(C)=O)cc3)cnc12,.,45.2*,.,-13.6,10.0,i
CCN(C(=O)C12CC3CC(CC(C3)C1)C2)C1CCS(=O)(=O)C1 (stereo not drawn),4.7,10.8,-0.2,59.4*,-9.1,.
O=C(O)c1cc(NCc2ccc3c(c2)OCO3)ccc1N1CCOCC1,-1.5,42.6*,-0.1,.,8.1,i
CC(C)Cc1nc(N2CCCCC2)c(C#N)c2c1CCC2,1.9,39.0*,0.0,.,2.0,.
Cc1cccc(C)c1NC(=O)c1ccc(OCc2c(C)noc2C)cc1,-10.1,49.9*,1.7,21.7,6.4,i
COc1ccc(OC)c(Nc2nc(NCc3ccco3)c3ccccc3n2)c1,52.6*,.,-0.2,-6.5,-8.1,.
CCC(=O)N1CCC2(CC1)CN(C(=O)Nc1ccccc1F)[C@@H](CO)c1[nH]c3cc(OC)ccc3c12,.,.,.,-14.2,.,.
C[C@H](CO)N1C[C@H](C)[C@@H](CN(C)Cc2ccc(F)cc2)Oc2ncc(-c3ccncc3)cc2C1=O,.,.,.,6.9,.,.
Cc1cccc(C(=O)Nc2ccc3c(c2)C(=O)NC3=O)c1,2.2,.,-3.5,4.1,13.4,.
NC(=O)c1nn(-c2ccccc2)nc1NC(=O)CN1CCCCC1,-6.8,45.5*,0.1,.,-3.1,i
CCOc1ccc(C2=Nc3ccccc3C(c3ccc(N4CCOCC4)cc3)=NN2)cc1,-0.7,40.5*,-1.7,.,-12.0,i
CCC(=O)N(C)C[C@@H]1Oc2cc(C3=CCCCC3)ccc2S(=O)(=O)N([C@@H](C)CO)C[C@H]1C,.,.,.,-1.1,.,.
Cc1oc2c(c(=O)c1C)C(=O)CC(c1ccccc1)C2 (stereo not drawn),-5.7,-4.8,0.5,.,-6.4,.
CCCN1C(=O)/C(=C/c2ccncc2)SC1=S,2.6,-24.7,0.7,17.7,-9.3,.
C[C@@H]1CN([C@@H](C)CO)C(=O)c2cc(-c3ccccc3)cnc2O[C@@H]1CN(C)C(=O)Cc1ccccc1,.,.,.,-3.4,.,.
O=S(=O)(c1cccs1)N1CN(Cc2ccccc2)c2nc3ccccc3nc21,3.3,40.8*,0.6,.,0.0,i
CC(=O)Nc1ccc(Nc2nc(C)nc3c2nnn3Cc2ccccc2Cl)cc1,-3.4,.,-0.1,-6.7,-15.1,.
SMILES,dFosB act,Neddyl block,Bfl-1 A1 inh,INS-1E GSIS act,Vif imaging,Neddyl conf
COc1cc2[nH]c3c(c2cc1OC)CCN1CCCC[C@@H]31,-1.9,48.5*,-0.2,-2.2,18.2,i
C/C(=N\NC(=O)c1c(Cl)cnn1C)c1ccc(NC(=O)c2ccc(Br)o2)cc1,-4.7,40.9*,-2.0,19.7,5.0,i
CO[C@@H]1CN(C)C(=O)c2cc(NC(=O)NC(C)C)ccc2OC[C@H](C)N(CCC(F)(F)F)C[C@@H]1C,.,.,.,2.5,.,.
O=C(C1CCOCC1)N1CC(=O)N2[C@H](CO)[C@H](c3ccc(C#Cc4cccc(F)c4)cc3)[C@@H]2C1,.,.,.,-1.8,.,.
O=C(NCC[C@@H]1CC[C@H](NS(=O)(=O)c2cccc(F)c2)[C@H](CO)O1)C1CCCC1,.,.,.,3.5,.,.
CN(C)C(=O)c1cccc(-c2ccc([C@@H]3[C@@H](C#N)N(C(=O)C4CCCC4)[C@@H]3CO)cc2)c1,.,.,.,5.5,.,.
CC=Cc1ccc2n(c1=O)C[C@@H]1[C@@H](CO)[C@H](C(=O)N(C)C)N(C(=O)CC3CC3)[C@H]21 (mixture of isomers),.,.,.,2.5,.,.
COc1cc2cnc(-c3cccnc3)cc2cc1OC,-25.0,-17.2,-3.4,61.6*,5.1,.
C[C@@H]1CN([C@H](C)CO)S(=O)(=O)c2ccc(-c3cccnc3)cc2O[C@@H]1CN(C)C(=O)CC1CC1,.,.,.,6.0,.,.
C[C@@H]1CN([C@@H](C)CO)C(=O)c2cc(NC(=O)Nc3ccccc3)ccc2O[C@@H](C)CCCCO[C@H]1CN(C)S(=O)(=O)c1cn(C)cn1,.,.,.,0.6,.,.
O=c1c(-c2cccnc2)nc2ccccc2n1C(c1ccccn1)c1nc2ccccc2[nH]1 (stereo not drawn),.,47.1*,.,.,.,i
COc1ccc(/C=N/Nc2nc(-c3cccnc3)nc3ccccc23)c(OC)c1,-5.7,40.7*,1.5,-4.5,-28.4,+
CCN(CC)C(=O)c1sc2nc(-c3ccncc3)[nH]c(=O)c2c1C,0.8,39.2*,0.5,.,6.3,+
Cc1cc(C)c2c(N)c(C(=O)C(C)(C)C)sc2n1,-3.0,.,1.5,0.1,0.2,.
COc1ccc(C(=O)N2C[C@H]3[C@@H](c4ccccc42)[C@H](CO)N3Cc2ccc(Cl)cc2)cc1,.,.,.,-16.4,.,.
C[C@H](CO)N1C[C@H](C)[C@H](CN(C)C(=O)Cc2ccncc2)Oc2ncc(C3=CCCCC3)cc2C1=O,.,.,.,-5.9,.,.
CCc1ccccc1NC(=O)NNC(=O)c1ccc2ccccc2c1O,6.1,38.0*,0.6,3.2,-8.7,i
COc1cc(/C=C2\C(=O)ON=C2c2ccccc2)cc(Br)c1O,4.9,-0.7,1.0,-8.4,-0.5,.
O=S(=O)(NCC[C@@H]1CC[C@H](NS(=O)(=O)c2cccc(F)c2)[C@H](CO)O1)c1cccc(F)c1,.,.,.,-5.2,.,.
CO[C@@H]1CN(C)C(=O)c2ccc(NS(C)(=O)=O)cc2OC[C@@H](C)N(Cc2cccnc2)C[C@H]1C,.,.,.,3.4,.,.
CC(C)c1cn(CC[C@@H]2CC[C@@H](NC(=O)c3cccc(F)c3)[C@H](CO)O2)nn1,.,.,.,0.2,.,.
COc1cc(C(=O)NC2CCN(C)CC2)ccc1Nc1ncc2c(n1)N(CCc1ccccc1)CCC(=O)N2C,-10.1,38.7*,.,-18.9,8.0,i
